# Results published in ChEMBL document CHEMBL4513216, “Probing the Open Global Health Chemical Diversity Library for Multistage-Active Starting Points for Next-Generation Antimalarials” (ACS Infect Dis, 2020).
# Out of some 69,000 compounds screened, about 8,600 (12%) showed an effect of 50% or more. What follows is part of a selection rich in strong results, with near analogues and random picks from the rest.
# System: Plasmodium berghei
# Assay: Screen against P. berghei liver stage (PbLuc), transformed with Luciferase, at 10uM
# Type: functional, HepG2
# Details: tested at 10 uM
row,SMILES,INHIBITION [%]
1,Cc1nnc2n1CCN(CC(=O)N1CCc3ccccc3C1)C2,50.7
2,c1ccc(-c2cc(CNCCN3CCCC3)c3nnnn3c2)cc1,-5.71
3,CCOc1ccc(CN2CCOCC2c2[nH]ncc2C)cc1CO (configuration not stated),29.65
4,CS(=O)(=O)N1CCCC1c1cccc(Cc2ccccc2F)n1 (configuration not stated),-51.4
5,N#Cc1ncn(CC(=O)Cc2c(F)cccc2Cl)n1,26.8
6,CCS(=O)(=O)c1ccc(N2CCC(NC(=O)c3cnn(C)c3)CC2)cc1,43.4
7,Cc1n[nH]c(C)c1Sc1ccccc1NC(=O)N1CCN(C)CC1,61.2
8,N[C@H]1CCCN(C(=O)c2cnc(COc3ccccc3)nc2O)C1,-58
9,CC(NC(=O)NCCNc1cnccn1)c1cccs1 (configuration not stated),-0.847
10,c1cncc(-c2noc(CN3CCOC(Cn4cccn4)C3)n2)c1 (configuration not stated),16.1
11,CN1CCCN(C(=O)c2cc(CN(C)CCc3ccccc3)on2)CC1,53.3
12,O=S(=O)(C1CC1)N1CCC2(CCN(Cc3nccs3)CC2)CC1,-12.1
13,CC(C)OCCCNC(=O)c1c(-n2cnnn2)sc2c1CCCC2,20.1
14,Cc1ccc(S(=O)(=O)n2ccn(C(=O)COc3ccccc3)c2=O)cc1,44.1
15,CN(C)C(=O)CN1CCCC1c1cccc(Cc2ccccc2F)n1 (configuration not stated),42.6
16,Cc1cccc2c1C(=O)NC(c1cnc(C3CCC3)s1)N2 (configuration not stated),-91.5
17,CC(C)Nc1nc(-c2ccccc2)nc2c1CCN(C(=O)CC#N)CC2,72
18,CS(=O)(=O)CCC(=O)Nc1ccsc1,-120
19,CC(C)N(CC1CCCN(Cc2ccon2)C1)C(=O)OC(C)(C)C (configuration not stated),39.9
20,COc1ccc(C2CCCN2Cc2ccc(S(=O)(=O)N(C)C)o2)cc1 (configuration not stated),37.4
21,O=C(NCCc1ccc(I)s1)N1CCC1,-7.31
22,Cn1nnnc1SCC(=O)N1CCN(C(=O)C2CC2c2cccs2)CC1 (configuration not stated),-40.4
23,COc1ccc(CN2C[C@@H]3COC[C@@H](CC(=O)N4CCCC4)[C@@H]3C2)cc1,-26.5
24,CN(C)C1CCN(C(=O)C2SCCc3ccccc32)CC1 (configuration not stated),19.2
25,CNC(=O)NCc1nn(-c2ccccc2)c2c1CCC2,10.675
26,Cn1c(CN2CCOC(CCc3ccncn3)C2)nc2ccccc21 (configuration not stated),38.8

row,SMILES,INHIBITION [%]
1,CC(C)=CCCC(C)CN1CCC(n2cc(C(=O)NCCO)nn2)CC1 (configuration not stated),60.9
2,OC1CCN(Cc2c(-c3ccco3)[nH]c3ncccc23)CC1,32.3
3,O=C(O)CN1CCC(F)(F)C2(CCN(c3ccccc3)C2)C1 (configuration not stated),53.9
4,COCCN1C(=O)C[C@H]2[C@H]1CCN2C(=O)c1ccc[nH]1,26.3
5,COC(=O)NCC(=O)N(C)Cc1csc(-c2cccs2)n1,49.2
6,CSc1cccc(NC(=O)Nc2c(O)oc3ccccc3c2=O)c1,1.86
7,Cc1cc(C(=O)N2C[C@@H]3OCCN(CCN4CCCC4)[C@@H]3C2)c(C)o1,32.2
8,Cc1cccc(CS(=O)(=O)CC(=O)NCCCOC(C)C)c1,45
9,Cc1cc2c(cc1Cl)C=CC1(CCN(CC(=O)N3CCCC3)CC1)O2,85.5
10,CN(C)C[C@@H]1CCC[C@@H]2CN(c3cccnc3)C[C@@H]21,-11
11,Cc1cc(C(F)(F)F)nn1CCCNC(=O)C1CCCO1 (configuration not stated),60.4
12,CCc1nc(C2CCCN2Cc2nnc(C3CC3)o2)no1 (configuration not stated),-5
13,O=C(CSc1nccc(-c2ccc3c(c2)OCO3)n1)N1CCOCC1,-47.8
14,CC[C@H]1COCCN1C(=O)CCCn1nnc(-c2ccc(F)cc2)n1,35
15,CC(C)CCNc1nc(C(=O)NC2CC2)cs1,-30
16,Cc1nnc(NC(=O)CN2CCc3c(nc(C(C)C)n3C)C2)s1,17.3
17,O=C(c1cnccn1)N1CCc2c(COCC3CC3)cncc2C1,39.2
18,O=C(c1cccc2c1OCCO2)N1CCCC1c1noc(C2CC2)n1 (configuration not stated),2.3
19,Cn1cccc1C(=O)N1CCn2cc(CN3CCCC3)nc2C1,52
20,Cc1cc(C)n(Cc2ccc(-c3noc(C(=O)NCCCO)n3)cc2)n1,33
21,CC(C)(C)n1ncc2c1NC(=O)CC2c1ccccc1 (configuration not stated),5.65
22,CCC(=O)c1ccc(OCC(=O)NC(C)Cc2cc(C)n[nH]2)cc1 (configuration not stated),27.6
23,CC(C)COc1cncc(NC(CO)c2ccco2)n1 (configuration not stated),45.6
24,CCNc1cc2c(nn1)CCN(C(=O)c1cccc3c1OCO3)C2,-4.16
25,CC(C)NC(=O)CNC(=O)C12CCC(=O)N1c1cc(Cl)ccc1S2 (configuration not stated),73.6
26,Cc1ncsc1CCN(C)C(=O)CN1CCCCC1=O,39.4
